Out of some 360,000 compounds screened, about 2,300 (0.64%) were called active. This excerpt belongs to a sample that is enriched for actives. A number with no mark means an inactive call. Rule as the data show it: active = inhibition mostly above about 40% (no sharp cut-off); inactive = mostly below about 27%.
Target: Sentrin-specific protease 8 (Homo sapiens) (UniProt Q96LD8)
Experiment: human SENP8 protease inhibitors, primary screen, biochemical, fluorescence, Nedd8 protein substrate, uHTS (AID 602440)
Conditions: recombinant SENP8, Nedd8 substrate fluorescence; at 20 µM; hits give high values

Chain of Sentrin-specific protease 8 (Homo sapiens) (Q96LD8 whole entry, looked up): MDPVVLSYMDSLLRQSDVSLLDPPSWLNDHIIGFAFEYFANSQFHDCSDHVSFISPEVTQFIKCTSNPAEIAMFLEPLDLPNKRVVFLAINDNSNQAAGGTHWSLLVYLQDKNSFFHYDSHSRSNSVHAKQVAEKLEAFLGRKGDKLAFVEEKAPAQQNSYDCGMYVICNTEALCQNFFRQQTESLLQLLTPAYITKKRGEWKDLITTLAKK

| SMILES | inhibition |
| --- | --- |
| Cc1ccc(NC(=S)N(CCCN2CCCC2)Cc2cccn2Cc2ccc(Cl)cc2)cc1 | 14.9% |
| O=c1[nH]c2ccccc2s1 | 44.5% (active) |
| COc1cccc(N(CC(=O)NCCSc2ccccn2)S(C)(=O)=O)c1 | 40.3% (active) |
| COc1ccc(C(=O)NN2C(=O)C3C(c4ccccc4)C=CC(c4ccccc4)C3C2=O)cc1 (stereo not drawn) | 7% |
| COc1cc(OC)cc(C(=O)NCC(=O)OCc2csc(-c3ccccc3)n2)c1 | 15.3% |
| Cn1nc(C(F)(F)F)c(C(=O)Nc2cccc(C(F)(F)F)c2)c1SCc1ccc(Cl)cc1 | 5.4% |
| CCN(CC)C(=O)CSc1nc2ccccc2n1CC(=O)N1CCN(c2ccccc2OC)CC1 | 33.5% |
| CC(C)(C)n1c(=O)[nH]c2c(c1=O)CCC2 | 16.6% |
| O=[N+]([O-])c1ccc(C=Nc2ccc(Cl)cc2Cl)s1 | 69% (active) |
| O=c1ccn([C@@H]2O[C@H](CNS(=O)(=O)c3cc4ccccc4s3)[C@@H](O)[C@H]2O)c(=O)[nH]1 | 7.7% |
| O=C(COC(=O)c1ccc([N+](=O)[O-])o1)NC12CC3CC(CC(C3)C1)C2 | 35.1% (active) |
| Cc1nc2ccccc2n1CC(O)c1ccccc1 (stereo not drawn) | 0.7% |
| Cc1cc2c(C)nc(N/N=C/c3ccccc3)nc2o1 | -29.4% |
| CN(c1ccc(C(=O)N2CCc3ccccc3C2)cc1)S(C)(=O)=O | 43.9% (active) |
| CC(=O)c1c(N2CCOCC2)nc(=S)n(-c2cc(C)ccc2C)c1C | 9.8% |
| Cc1ccc(C(=O)OC2CCCN(C)C2)cc1 (stereo not drawn) | 8.1% |
| CCOC(=O)N1CCN(c2c(NCCCN3CCCC(C)C3)c(=O)c2=O)CC1 (stereo not drawn) | 21.3% |
| CCCCNC(=O)C[C@@H]1C[C@@]2(C(=O)OC)CC(C)(C)CC=C2N(Cc2ccco2)C1=O | 6% |
| COc1ccc(NC(=O)CN(C)C(=O)c2ccc(NC3CC3)c([N+](=O)[O-])c2)cc1 | 33.7% |
| COc1cc(C(=S)N2CCOCC2)cc(OC)c1OC(=O)c1ccc([N+](=O)[O-])cc1[N+](=O)[O-] | 11.9% |
| COc1ccccc1C1SCCN1C(=O)c1ccc([N+](=O)[O-])cc1 (stereo not drawn) | 8.4% |
| O=C(CCC(=O)OCc1cccc(C(=O)Oc2ccccc2)c1)Nc1cccc2ccccc12 | -5.4% |
| COc1ccc(C(=O)NC(=S)N2CCNC(=O)C2CC(=O)OC(C)C)cc1 (stereo not drawn) | -6.1% |
| O=C(Nc1cc2c3c(c1)C1CCCC1CN3CC1CCCC21)c1ccc([N+](=O)[O-])cc1 (stereo not drawn) | 40.6% (active) |

| SMILES | inhibition |
| --- | --- |
| Cc1cc(C)nc(N/N=C/c2ccc([N+](=O)[O-])o2)n1 | 45.8% (active) |
| CCOC(=O)N1CCC(Nc2c(NCCCN3CCN(CC)CC3)c(=O)c2=O)CC1 | 20.5% |
| COC(=O)C1=C(C(=O)OC)C(c2cc([N+](=O)[O-])ccc2O)c2sc(=O)[nH]c2S1 (stereo not drawn) | 38.8% |
| CC1CCN(c2ccc([N+](=O)[O-])c(SCCO)c2)CC1 | 40.3% (active) |
| O=C(Nc1ccc2c(c1)[C@@H]1C[C@@H](CC(=O)N3CCCCC3)O[C@@H](CO)[C@@H]1O2)NC1CCCCC1 | 15.5% |
| COC(=O)N(C)C[C@@H]1OCc2cnnn2CCCC(=O)N([C@@H](C)CO)C[C@@H]1C | 18.6% |
| O=C(CSc1ccc([N+](=O)[O-])cn1)Nc1ccc(N2CCOCC2)cc1 | 37.7% |
| CCOc1ccc(NC(=O)c2cccc3c2C(=O)N(CC2CCCO2)C3)cc1 (stereo not drawn) | 5.6% |
| COC(=O)C1=C(C(=O)c2ccc(C)cc2)C(c2ccccc2)n2nnnc2N1 (stereo not drawn) | 44.3% (active) |
| COc1ccc(C(=O)NC(=S)N2CCCCC2c2cccnc2)cc1OC (stereo not drawn) | 8.4% |
| Cc1cccc(N2CCN(c3ccc(C(N)=O)cc3[N+](=O)[O-])CC2)c1C | 15.7% |
| CCOc1cc(/C=N/NC(=O)c2ccncc2)cc(Br)c1O | 19.2% |
| CS(=O)(=O)N1CCN(c2ccc(C(=O)NC3C4CC5CC(C4)CC3C5)cc2[N+](=O)[O-])CC1 (stereo not drawn) | 13.8% |
| CC(=O)NC(CC(=O)O)c1ccc(F)cc1 (stereo not drawn) | -2% |
| COCCNC(=O)NC(=O)COC(=O)C1(c2ccc(Cl)cc2)CC1 | 6.8% |
| O=C(NCCN1CCOCC1)C1CCN(S(=O)(=O)c2ccccc2)CC1 | 18% |
| COc1ccc2c(c1)N(C)/C(=C1/SC(=S)N(NC(C)=O)C1=O)S2 | 1.5% |
| Cn1nc(C(F)(F)F)cc1-c1ccc(/C=C(\C#N)C(=O)c2cccc(C(F)(F)F)c2)s1 | -159% |
| Cc1ccc(C(=O)COC(=O)CCCC(=O)NC2CCCCC2)cc1[N+](=O)[O-] | 19.6% |
| Oc1ccc(C2Nc3cccc4cccc(c34)N2)cc1 | 63.3% (active) |
| Cc1c(C(=O)N(Cc2ccccc2)Cc2cccnc2)cnn1-c1ccc(F)cc1 | 7.4% |
| CCCCNS(=O)(=O)CCNCc1ccccc1OC | 5.2% |
| O=P(O)(CP(=O)(c1ccccc1)c1ccccc1)c1ccccc1O | 41.1% (active) |
| O=C(OCC(=O)c1cccs1)c1ccc([N+](=O)[O-])o1 | 29.2% |

| SMILES | inhibition |
| --- | --- |
| c1coc(-c2nc3nc4ccccc4n3nc2-c2ccco2)c1 | 106% (active) |
| CCCNC(=O)CCn1cc(-c2ccc(OC)cc2)nc1CCN | -0.4% |
| COc1ccc(NC(=O)CSc2nnnn2-c2cccc(OC)c2)cc1 | 10.5% |
| CC(C)N(C(=O)[C@H]1C[C@H](CC(=O)NC(C)(C)C)C(=O)N2CCc3c([nH]c4ccc(Cl)cc34)[C@]12C)C(C)C | 19% |
| CC1CCCC(N2CCN(C(=O)c3ccc(F)cc3)CC2)C1 (stereo not drawn) | 7.2% |
| N#CC1(C#N)C(C(=O)C23CC4CC(CC(C4)C2)C3)C12CCOCC2 (stereo not drawn) | 2.5% |
| CC(C)Cc1nnc(NC(=O)CCc2ccccc2)s1 | 2.2% |
| CCC1CCCCN1C(=O)Nc1cccc(NC(=O)N2CCCCC2CC)c1 (stereo not drawn) | 13% |
| O=C(NCc1ccccc1Cl)NC(=O)c1csc([N+](=O)[O-])c1 | 6.1% |
| Cc1ccc(C2=Nc3c(ccc4ccccc34)C(c3ccncc3)=NN2)cc1 | -6.5% |
| CC1(C)C2CCC1(C)C(OC(=O)c1ccc(O)cc1)C2 (stereo not drawn) | 40.5% (active) |
| CCc1ccc(-c2nnn(Cc3nc4ccccc4s3)n2)cc1 | 14% |
| Cc1ccc(C(=O)Nc2c(-c3ccccc3)[nH][nH]c2=O)cc1 | 12.1% |
| CN=C(Nc1cccc(S(=O)(=O)N2CCOCC2)c1)c1ccccc1 | 9.5% |
| NC(=O)C1CC=CCC1C(=O)OCC(Cl)=C(Cl)Cl (stereo not drawn) | 1.1% |
| CN(C)CCCn1c(SCCN2C(=O)c3ccccc3C2=O)nc2ccccc2c1=O | 2.7% |
| Cc1ccc(S(=O)(=O)N2CCN(S(=O)(=O)N3CCOCC3)CC2)cc1 | 6.5% |
| NN=C(NN=Cc1ccccc1)c1ccccc1 | 49.4% (active) |
| Cc1ccccc1N1CCN(S(=O)(=O)c2ccc3ccccc3c2)CC1 | 12.3% |
| COc1cccc(CC2(CO)CCCN(Cc3ccc(OC(F)F)cc3)C2)c1 (stereo not drawn) | 10.3% |
| CN(C(=O)COC(=O)CNC(=O)C12CC3CC(CC(C3)C1)C2)c1ccccc1 | 2% |
| Cc1cc(NC(=O)COC(=O)COc2ccc(Cl)cc2C)c([N+](=O)[O-])cc1C | 7.4% |
| C/C=C/C=C/C(=O)O | 11.5% |
| CCc1nnc(NC(=O)CCN(c2ccc(C)cc2)S(=O)(=O)c2ccccc2)s1 | 14.8% |

| SMILES | inhibition |
| --- | --- |
| O=C(NCc1ccccc1)C(=O)NCC1OCCN1S(=O)(=O)c1ccc(Br)cc1 (stereo not drawn) | 0.6% |
| Cc1ccc(S(=O)(=O)n2oc(=O)c(C3CCCCC3)c2N)cc1 | 7.6% |
| CN1CCn2cnc(C(=O)NCC(=O)OC(C)(C)C)c2C1=O | 14.9% |
| COc1ccc2[nH]c3c(c2c1)CCN1C(=O)C(CC(=O)NCCc2ccccn2)C[C@H](C(=O)N2CCOCC2)[C@@]31C (stereo partly drawn) | -3.3% |
| O=C1CCCC(O)=C1N=Nc1ccc2ncsc2c1 | 7.1% |
| CC(C)Cc1nnc(NC(=O)CCC(=O)Nc2ccc3cn[nH]c3c2)s1 | 42.9% (active) |
| COc1cccc(N2CC(C(=O)NCc3n[nH]c(=O)c4ccccc34)CC2=O)c1 (stereo not drawn) | -0.8% |
| COC(=O)[C@]12CCCCC=C1N(CCC1=CCCCC1)C(=O)[C@H](CC(=O)NCC1CCCCC1)C2 | 10.5% |
| COc1ccc(C2(C)NC(=O)N(CC(=O)c3ccc4c(c3)OCO4)C2=O)cc1 (stereo not drawn) | -8.5% |
| Cc1cc(NC(=O)CCC(=O)N(Cc2ccccc2)C(C(=O)NC2CCCC2)c2ccc(C)o2)no1 (stereo not drawn) | 1.5% |
| CN(C)c1ccc(Nc2c3c4c(cccc4n(C)c2=O)C(=O)c2ccccc2-3)cc1 | 52.7% (active) |
| CCOc1cc(NC(=O)c2ccccc2C(=O)O)c(OCC)cc1NC(=O)c1ccccc1F | 50.6% (active) |
| Cc1ccc(S(=O)(=O)NC(C)C(=O)Nc2ccccc2C(=O)N2CCCC2)cc1 (stereo not drawn) | 20.9% |
| CCOC(=O)c1c(C)oc(C)c(C(=O)OCC)c1=O | 11.2% |
| O=C1Nc2c(Br)cc(Br)cc2C1(O)N1CCOCC1 (stereo not drawn) | 60.2% (active) |
| Cc1cc([N+](=O)[O-])c(NC2CCCCC2)c([N+](=O)[O-])c1 | 45.6% (active) |
| CCN1CCC2(CC1)N=C(c1ccc(F)cc1)C(=S)N2C(=O)c1ccc(C)cc1 | 48.7% (active) |
| CCN(C(=O)CSc1ncnc2sccc12)c1c(N)n(Cc2ccccc2)c(=O)[nH]c1=O | -25% |
| CCc1ccccc1NC(=O)c1ccc2c(c1)CCN2S(C)(=O)=O | 22.2% |
| O=C(NCCNc1ccccc1[N+](=O)[O-])c1ccccc1F | 19.2% |
| O=C(Cc1ccccc1)Nc1ccc(C(=O)Nc2ccccc2C(=O)O)cc1 | -13.4% |

— PubChem BioAssay AID602440 (Sanford-Burnham Center for Chemical Genomics, 2012)
